# Measurements: PubChem BioAssay (NCATS)
# Unmarked numbers belong to inactive results. Records with an inconclusive call do not appear. A call without a number means that no potency is given here. Active and inactive are the calls of the source. Unless noted, calls come from the whole dose curve; as a rule, active = well fitted curve in the direction sought with a large enough effect; inconclusive = small, poorly fitted or top-dose-only effect, or another doubt; inactive = no such curve, though single readings can be large; an effect the other way counts as inactive or inconclusive.
# Columns and labels:
# [1] = qHTS Assay for Identification of Small Molecule Antagonists for NFkB Signaling Pathway (AID 895; active = well fitted inhibition curve with a large enough effect in the signal ratio, with a control signal flat, not every such curve was filed as active; the % refers to the signal ratio; note: potency is the fitted concentration of half-maximal effect)
# Method in brief: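 Beta-lactamase reporter read-out (460 and 530 nm emission ratio, 405 nm excitation, 2 hrs substrate loading RT) after 5 hr stimulation with 10 pM TNF alpha in compound-treated NFkB-bla ME-180 cells in low-serum medium.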
# [2] = qHTS Assay for Identification of Small Molecule Agonists for Thrombopoietin (TPO) Signaling Pathway (AID 917)
# Method in brief: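 Ba/F3 (mouse) + hTPO receptor + GpIIb-promoter luciferase; IL-3 withdrawn overnight; compound + 26 pM TPO (EC50), 24 hrs, 37 C, 5% CO2; Steadylite luminescence, 10 min RT.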
# [3] = target: Muscarinic acetylcholine receptor M1 (Rattus norvegicus) (UniProt P08482); assay: qHTS Assay for Antagonists of Acetylcholine Muscarinic M1 Receptor: Kinetic Measurement of Intracellular Calcium Response (AID 943);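 note: Fluo-4 calcium signal as peak divided by basal fluorescence over 4 min; series mostly up to about 35 µM; nearly all actives have a fitted effect of over 75% in size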
# Method in brief: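 Antagonism measured as reduction of carbachol-evoked (EC80, 100 nM final) calcium flux in rat M1-CHO cells after 10 min compound exposure. Fluo-4 signal read kinetically; ratio of maximal to basal fluorescence.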
# [4] = target: Pyruvate kinase (Leishmania mexicana) (UniProt Q27686); assay: qHTS Validation Assay for Inhibitors of Leishmania Mexicana Pyruvate Kinase (AID 945)
# Method in brief: (§1)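 Luminescent ATP detection (PKLight) after a 1 h room-temperature reaction of 0.2 nM LmPYK E451W mutant with 0.5 mM PEP and 0.1 mM ADP at pH 7.2. Activity is normalized to DMSO-only control wells.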
# [5] = target: Pyruvate kinase PKM (Homo sapiens) (UniProt P14618); assay: qHTS Assay for Activators of Human Muscle Pyruvate Kinase (AID 954; active = well fitted curve in the direction sought with a large enough effect, not every such curve was filed as active)
# Method in brief: (§2)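 ATP production by PKM2 detected via luciferase luminescence after 1 h room-temperature reaction (0.1 nM enzyme, PEP at Km 0.5 mM, ADP 0.1 mM, pH 7.2 imidazole buffer). Inhibition scaled to no-enzyme control; activation referenced to 0.3 nM enzyme wells.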
# [6] = target: Muscarinic acetylcholine receptor M1 (Rattus norvegicus) (UniProt P08482); assay: qHTS Assay for Antagonists of Acetylcholine Muscarinic M1 Receptor: Measurement of IP-One Response (AID 944); note: nearly all actives have a fitted effect of over 75% in size
# Method in brief: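 IP1 accumulation measured via TR-FRET between d2-IP1 and Eu-cryptate anti-IP1 antibody after carbachol (200 nM, EC80) stimulation for 30 min; rat M1-transfected CHO cells received compound 10 min before agonist.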
# [7] = Confirmation and Secondary Assay for Modulators of Hemoglobin Beta Chain Splicing at IVS2 654 locus (AID 910);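 note: HeLa cells stably carrying EGFP split by mutant beta-globin IVS2-654 intron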
# Method in brief: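 Readout: per-well total peak green fluorescence (488 nm ex, 500–520 nm em) from objects 5–250 µm, reflecting correct splicing of an EGFP-654 reporter. Compounds were applied for 2 days at 37 °C to overnight-plated HeLa EGFP-654 cells; controls were DMSO and 500 nM IVS2-654 PNA.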
# [8] = Confirmation and Secondary Assay for Modulators of Hemoglobin Beta Chain Splicing at IVS2 705 locus (AID 930);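 note: HeLa cells stably expressing the EGFP-705 splicing reporter; GFP fluorescence per well restored by corrected splicing of the IVS2-705 intron in EGFP; series mostly up to about 46 µM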
# Method in brief: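 Read-out: total peak GFP fluorescence per well (488 nm excitation, 500-520 nm emission) by laser-scanning cytometry. Cells: HeLa EGFP-705 splicing reporter, 2 days compound exposure in Optimem/2% FCS.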
# [9] = target: Pyruvate kinase (Leishmania mexicana) (UniProt Q27686); assay: qHTS Validation Assay for Activators of Leishmania Mexicana Pyruvate Kinase (AID 959)
# Method in brief: as §1
# [10] = qHTS Assay for Identification of Small Molecule Agonists for Hypoxia Response Element Signaling Pathway (AID 914; active = well fitted activation curve with a large enough effect in the signal ratio, with a control signal flat, not every such curve was filed as active; the % refers to the signal ratio); details: ME-180 (cervical carcinoma) HRE-bla reporter, beta-lactamase ratio, CoCl2, 17 h; activation: stronger effect = higher value
# Method in brief: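 HRE-bla ME-180 cells, overnight plating in Opti-MEM with 0.5% dialyzed FBS; cpd titration + EC50 CoCl2, 17 h, 37 degrees Celsius; CCF4 2.5 h RT; 460/530 nm ratio; AC50.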
# [11] = qHTS Assay for Identification of Small Molecule Antagonists for Thrombopoietin (TPO) Signaling Pathway (AID 918); details: TPO-dependent cell signaling reporter, antagonist mode; note: potency is the fitted concentration of half-maximal effect; nearly all actives have a fitted effect of over 60% in size
# Method in brief: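 Inhibition read as reduced luciferase luminescence after 24 h at 37 C in IL-3-deprived Ba/F3 cells carrying human TPO receptor and GPIIb-promoter reporter, stimulated with 26 pM TPO (final, its EC50) alongside compound.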
# [12] = target: Pyruvate kinase PKM (Homo sapiens) (UniProt P14618); assay: qHTS Assay for Inhibitors of Human Muscle Pyruvate Kinase (AID 958)
# Method in brief: as §2
# [13] = target: Cytochrome P450 2C19 (Homo sapiens) (UniProt P33261); assay: qHTS Assay for Inhibitors and Substrates of Cytochrome P450 2C19 (AID 899); note: nearly all actives have a fitted effect of over 60% in size
# Method in brief: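 Luminescence readout of luciferin formed from 10uM Luciferin-H EGE (KM level) by 5 nM CYP2C19 in 50mM KPO4. 60 min NADPH-driven reaction at 37C after 10 min compound preincubation; data scaled to 57uM ketoconazole inhibition.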
# Pyruvate kinase (Leishmania mexicana), sequence (Q27686 2-499 E452W): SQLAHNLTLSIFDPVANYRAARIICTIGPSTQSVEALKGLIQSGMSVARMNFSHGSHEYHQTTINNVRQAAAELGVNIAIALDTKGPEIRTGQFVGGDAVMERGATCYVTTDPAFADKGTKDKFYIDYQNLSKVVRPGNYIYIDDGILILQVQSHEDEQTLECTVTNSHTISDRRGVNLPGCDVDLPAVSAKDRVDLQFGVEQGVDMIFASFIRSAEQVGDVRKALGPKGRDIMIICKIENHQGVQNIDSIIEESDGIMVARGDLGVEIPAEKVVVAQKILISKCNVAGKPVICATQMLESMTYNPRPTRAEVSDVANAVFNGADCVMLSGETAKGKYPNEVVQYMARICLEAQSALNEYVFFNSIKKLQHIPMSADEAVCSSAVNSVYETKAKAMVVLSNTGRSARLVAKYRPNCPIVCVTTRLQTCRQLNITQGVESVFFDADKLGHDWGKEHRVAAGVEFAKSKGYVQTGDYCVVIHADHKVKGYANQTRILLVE
# Muscarinic acetylcholine receptor M1 (Rattus norvegicus), sequence (P08482 whole entry, looked up): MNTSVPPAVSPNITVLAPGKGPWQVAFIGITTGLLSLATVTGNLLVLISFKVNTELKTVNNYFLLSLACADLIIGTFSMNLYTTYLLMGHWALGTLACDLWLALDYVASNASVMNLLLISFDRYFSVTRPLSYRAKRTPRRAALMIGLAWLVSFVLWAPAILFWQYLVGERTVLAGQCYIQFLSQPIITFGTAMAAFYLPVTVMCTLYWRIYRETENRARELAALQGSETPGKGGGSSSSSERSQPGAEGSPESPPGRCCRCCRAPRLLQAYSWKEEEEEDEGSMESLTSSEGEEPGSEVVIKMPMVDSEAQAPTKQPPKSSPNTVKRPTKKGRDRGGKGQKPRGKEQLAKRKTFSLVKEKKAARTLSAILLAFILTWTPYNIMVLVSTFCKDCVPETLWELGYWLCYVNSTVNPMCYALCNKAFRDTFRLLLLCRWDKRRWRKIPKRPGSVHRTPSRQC
# Pyruvate kinase PKM (Homo sapiens), sequence (P14618 whole entry, looked up): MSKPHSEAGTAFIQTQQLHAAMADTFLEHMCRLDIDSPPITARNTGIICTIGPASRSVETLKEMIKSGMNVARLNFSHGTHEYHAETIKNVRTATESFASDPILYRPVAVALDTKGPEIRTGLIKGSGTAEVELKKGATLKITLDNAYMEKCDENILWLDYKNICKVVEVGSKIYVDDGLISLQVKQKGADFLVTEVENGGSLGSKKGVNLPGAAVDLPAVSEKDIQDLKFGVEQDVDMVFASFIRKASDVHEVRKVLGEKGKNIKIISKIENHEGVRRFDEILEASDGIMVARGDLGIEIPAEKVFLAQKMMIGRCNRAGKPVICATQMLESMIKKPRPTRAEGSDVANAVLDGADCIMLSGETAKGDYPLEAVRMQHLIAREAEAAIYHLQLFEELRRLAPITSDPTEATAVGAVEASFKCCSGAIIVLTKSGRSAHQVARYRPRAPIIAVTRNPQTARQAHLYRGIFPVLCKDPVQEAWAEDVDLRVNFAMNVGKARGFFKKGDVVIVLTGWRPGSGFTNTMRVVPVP
# Cytochrome P450 2C19 (Homo sapiens), sequence (P33261 whole entry, looked up): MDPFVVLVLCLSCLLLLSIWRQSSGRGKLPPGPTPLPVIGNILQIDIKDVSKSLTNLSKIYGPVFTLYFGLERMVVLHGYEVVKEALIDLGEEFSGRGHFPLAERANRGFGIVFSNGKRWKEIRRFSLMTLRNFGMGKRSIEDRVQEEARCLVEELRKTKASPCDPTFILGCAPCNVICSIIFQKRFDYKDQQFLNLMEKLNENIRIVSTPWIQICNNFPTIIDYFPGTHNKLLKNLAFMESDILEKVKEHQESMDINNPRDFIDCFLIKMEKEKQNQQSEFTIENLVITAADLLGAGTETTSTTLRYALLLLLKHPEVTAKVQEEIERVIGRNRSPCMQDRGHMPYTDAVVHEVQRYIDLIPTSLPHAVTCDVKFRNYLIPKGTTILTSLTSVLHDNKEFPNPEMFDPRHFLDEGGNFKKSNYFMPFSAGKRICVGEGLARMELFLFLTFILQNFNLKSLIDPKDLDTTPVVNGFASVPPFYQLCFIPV
smiles,measurement,setting,value
C=CCn1c(=O)c2c(nc(-c3ccc(S(=O)(=O)O)cc3)n2C)n(C)c1=O,Potency,[1],inactive
same,Potency,[2],inactive
same,Potency,[3],inactive
same,Potency,[4],inactive
same,outcome,[5],inactive
N[C@H](C(=O)O)c1cc(O)cc(O)c1,Potency,[1],inactive
same,Potency,[2],inactive
same,Potency,[6],inactive
same,Potency,[4],inactive
same,outcome,[5],inactive
CC(=O)NCCc1c[nH]c2ccc(O)cc12,Potency,[1],inactive
same,Potency,[7],inactive
same,outcome,[8],inactive
same,Potency,[3],inactive
same,Potency,[6],inactive
same,Potency,[4],inactive
same,outcome,[5],inactive
N#Cc1cc2nc(O)c(O)nc2cc1[N+](=O)[O-],Potency,[1],inactive
same,Potency,[2],inactive
same,Potency,[3],inactive
same,Potency,[6],inactive
same,Potency,[4],inactive
same,outcome,[5],inactive
same,Potency,[9],25.1 µM (active)
Cn1c(=O)[nH]c2ncn(C)c2c1=O,Potency,[1],inactive
same,Potency,[7],inactive
same,outcome,[8],inactive
same,Potency,[3],inactive
same,Potency,[6],inactive
same,Potency,[4],inactive
same,outcome,[5],inactive
CCN(CC)CCOC(=O)c1cc(Cl)c(N)cc1OC,Potency,[1],inactive
same,Potency,[2],inactive
same,Potency,[6],inactive
same,Potency,[4],inactive
same,outcome,[5],inactive
COc1cc2c(CCNC(C)=O)c[nH]c2cc1O,Potency,[1],inactive
same,Potency,[2],inactive
same,Potency,[6],inactive
same,Potency,[4],inactive
same,outcome,[5],inactive
O=C(O)C1=CCNCC1,Potency,[1],inactive
same,Potency,[7],inactive
same,Potency,[2],inactive
same,outcome,[8],inactive
same,Potency,[6],inactive
same,Potency,[4],inactive
same,outcome,[5],inactive
N[C@H](C(=O)O)[C@H](O)C(=O)O,Potency,[1],inactive
same,Potency,[2],inactive
same,Potency,[6],inactive
same,Potency,[4],inactive
same,outcome,[5],inactive
O=C(O)c1cccnc1C(=O)O,Potency,[1],inactive
same,Potency,[7],inactive
same,outcome,[8],inactive
same,Potency,[3],inactive
same,Potency,[6],inactive
same,Potency,[4],inactive
same,outcome,[5],inactive
N#CC(C#N)=C(N)/C(C#N)=C/c1ccc(O)cc1,Potency,[1],inactive
same,Potency,[2],inactive
same,Potency,[3],inactive
same,Potency,[6],inactive
same,Potency,[4],inactive
same,outcome,[5],inactive
O=C(O)C1CCNCC1,Potency,[1],inactive
same,Potency,[2],inactive
same,Potency,[6],inactive
same,Potency,[4],inactive
same,outcome,[5],inactive
O=C(O)/C(=C/c1c(C(=O)O)[nH]c2cc(Cl)cc(Cl)c12)c1ccccc1,Potency,[1],inactive
same,Potency,[2],inactive
same,Potency,[3],inactive
same,Potency,[6],inactive
same,Potency,[4],inactive
same,outcome,[5],inactive
CCSC(=N)N,Potency,[1],inactive
same,Potency,[7],inactive
same,outcome,[8],inactive
same,Potency,[6],inactive
same,Potency,[4],inactive
same,outcome,[5],inactive
O=[N+]([O-])c1cccc2cn[nH]c12,Potency,[1],inactive
same,Potency,[7],inactive
same,Potency,[2],inactive
same,outcome,[8],inactive
same,Potency,[6],inactive
same,Potency,[4],inactive
same,outcome,[5],inactive
C#CCn1c(=O)c2c(ncn2C)n(C)c1=O,Potency,[1],inactive
same,Potency,[2],inactive
same,Potency,[3],inactive
same,Potency,[6],inactive
same,Potency,[4],inactive
same,outcome,[5],inactive
O=c1onc2cnc3ccccc3n12,Potency,[1],5.62 µM (active)
same,Potency,[2],inactive
same,Potency,[6],inactive
same,Potency,[4],inactive
same,outcome,[5],inactive
CCN1C(=O)C=CC1=O,Potency,[1],inactive
same,activation,[10],23.4%
same,Potency,[11],1.58 µM (active)
same,Potency,[3],inactive
same,Potency,[6],inactive
same,Potency,[4],inactive
same,outcome,[5],inactive
O=C1Nc2ccc(I)cc2/C1=C/c1cc(Br)c(O)c(Br)c1,Potency,[1],8.91 µM (active)
same,Potency,[2],inactive
same,Potency,[3],inactive
same,Potency,[4],inactive
same,outcome,[5],inactive
N=C(N)c1ccccc1,Potency,[1],inactive
same,Potency,[2],inactive
same,Potency,[6],inactive
same,Potency,[4],inactive
same,outcome,[5],inactive
O=C(O)C1=CC(=C(c2ccc(O)c(C(=O)O)c2)c2ccc(O)c(C(=O)O)c2)C=CC1=O,Potency,[1],inactive
same,Potency,[7],inactive
same,outcome,[8],inactive
same,Potency,[3],inactive
same,Potency,[6],inactive
same,Potency,[4],inactive
same,Potency,[12],inactive
C[N+](C)(C)CC=O,Potency,[1],inactive
same,Potency,[2],inactive
same,Potency,[6],inactive
same,Potency,[4],inactive
same,outcome,[5],inactive
CCCn1c(=O)c2[nH]c(C3CCCC3)nc2n(CCC)c1=O,Potency,[1],inactive
same,Potency,[7],inactive
same,Potency,[2],inactive
same,outcome,[8],inactive
same,Potency,[6],inactive
same,Potency,[4],inactive
same,outcome,[5],inactive
Cc1nc(N=Nc2ccc(C(=O)O)cc2)c(COP(=O)(O)O)c(C=O)c1O,Potency,[1],inactive
same,Potency,[2],inactive
same,Potency,[6],inactive
same,Potency,[4],inactive
same,outcome,[5],inactive
same,Potency,[9],5.01 µM (active)
NC1(C(=O)O)CC1,Potency,[1],inactive
same,Potency,[7],inactive
same,activation,[10],-20.7%
same,outcome,[8],inactive
same,Potency,[6],inactive
same,Potency,[4],inactive
same,outcome,[5],inactive
CN[C@H](CC(=O)O)C(=O)O,Potency,[1],inactive
same,Potency,[13],inactive
same,Potency,[6],inactive
same,Potency,[4],inactive
same,outcome,[5],inactive
NC/C=C\C(=O)O,Potency,[1],inactive
same,Potency,[7],inactive
same,Potency,[2],inactive
same,outcome,[8],inactive
same,Potency,[3],inactive
same,Potency,[6],inactive
same,Potency,[4],inactive
same,outcome,[5],inactive
[Li+],Potency,[1],inactive
same,activation,[10],9.95%
same,Potency,[6],inactive
same,Potency,[4],inactive
same,outcome,[5],inactive
COc1ccc(-c2ccc(N)[n+](CCCC(=O)O)n2)cc1,Potency,[1],inactive
same,Potency,[2],inactive
same,Potency,[3],inactive
same,Potency,[6],inactive
same,Potency,[4],inactive
same,outcome,[5],inactive
O=c1[nH]ccc2c(O)cccc12,Potency,[1],inactive
same,Potency,[2],inactive
same,Potency,[6],inactive
same,Potency,[4],inactive
same,outcome,[5],inactive
NC1(C(=O)O)CCCCC1,Potency,[1],inactive
same,Potency,[2],inactive
same,Potency,[6],inactive
same,Potency,[4],inactive
same,outcome,[5],inactive
